Experiment [1] addresses Estrogen receptor (Homo sapiens) (UniProt P03372). As to the kind of experiment: NVS_NR_hER: NovaScreen (NVS) Nuclear Receptor Binding Assay for human Estrogen Receptor (ER) (AID 2283348). Summed up:
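MCF7-derived receptor extract, radiolabelled ligand, competitive displacement. Read: scintillation counts at 18 h. DMSO = negative control/baseline. Primary 25 uM duplicate; follow-up concentration–response.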

The target is the same in experiment [2]. In words: OT_ER_ERaERa_1440: Odyssey Thera (OT) 24-hour HEK293T Protein-Complementation Assay for Estrogen Receptor-alpha/-alpha Homodimer (AID 2283349).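 Also: hits raise fluorescence above DMSO for agonists and antagonists alike.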 The gist of the method:
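Cells (HEK293T) carrying the fragment-tagged ERα LBD (aa 310-547) pair are treated with chemical for 24 hours. Nuclear and/or cytoplasmic fluorescence is then quantified on a laser scanning cytometer. Activity is scored as signal gain against DMSO.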

Experiment [3] has the same target. In words: OT_ER_ERaERa_0480: Odyssey Thera (OT) 8-hour HEK293T Protein-Complementation Assay for Estrogen Receptor-alpha/-alpha Homodimer (AID 2283351).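 Also: rise in fluorescence from reassembled reporter fragments on ERα LBD homodimer in nucleus or whole cell.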 The gist of the method:
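Read-out: fluorescence intensity rise relative to DMSO, nuclear for agonists, nuclear plus cytoplasmic for antagonists. Construct is the ERα LBD (aa 310-547) homodimer fragment-complementation pair, stably expressed in HEK293T; exposure 8 h.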

Experiment [4] has as its target human Constitutive Androstane Receptor (CAR), NR1I3 (gene 9970) (UniProt Q14994). In words: NVS_NR_hCAR_Antagonist: NovaScreen (NVS) Nuclear Receptor Binding Assay for human Constitutive Androstane Receptor Antagonism (CAR) (AID 2283344). Summed up: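 Single 25 uM duplicate primary screen, with concentration-series follow-up on actives. Cell-free binding format run in antagonist mode, TR-FRET signal taken 1 h post-dose; activity is signal loss relative to DMSO.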

The target of experiment [5] is Estrogen receptor (Homo sapiens) + Estrogen receptor beta (Homo sapiens) (UniProt P03372+Q92731). As to the kind of experiment: OT_ER_ERaERb_1440: Odyssey Thera (OT) 24-hour HEK293T Protein-Complementation Assay for Estrogen Receptor-alpha/-beta Homodimer (AID 2283356).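 Also: heteromer of ER alpha and ER beta binding domains; hits raise reporter fluorescence and both agonists and antagonists give an increase.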 The gist of the method:
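Readout: mean fluorescence intensity in nucleus (agonists) or nucleus plus cytoplasm (antagonists), read by laser scanning cytometer after 24 h compound exposure of HEK293T cells carrying ERα/ERβ LBD fragment-complementation constructs; DMSO baseline.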

Experiment [6] deals with Estrogen receptor beta (Homo sapiens) (UniProt Q92731). As to the kind of experiment: OT_ER_ERbERb_0480: Odyssey Thera (OT) 8-hour HEK293T Protein-Complementation Assay for Estrogen Receptor-beta/-beta Homodimer (AID 2283357).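 Also: active means signal gain over DMSO baseline.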 Summed up:
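Homodimerization of ER-beta LBD measured by protein-fragment complementation in HEK293T; 8 h dosing; fixed, Draq5 counterstain; fluorescence intensity gain over DMSO baseline, positive fitting direction; laser scanning cytometry.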

Experiment [7] has as its target Bile acid receptor (Homo sapiens) (UniProt Q96RI1). As to the kind of experiment: NVS_NR_hFXR_Antagonist: NovaScreen (NVS) Nuclear Receptor Binding Assay for human Farnesoid X Receptor Antagonism (FXR) (AID 2283350). Summed up:
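Antagonist-format time-resolved FRET binding assay with extracted human receptor protein, read 1 hour after compound addition. Compounds first screened at 25 uM in duplicate, then actives tested in concentration series, with loss of signal relative to DMSO.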

Experiment [8] deals with Androgen Receptor/SRC-1 Co-activator, AR (gene 367) (UniProt P10275). In words: OT_AR_ARSRC1_0960: Odyssey Thera (OT) 16-hour HEK293T Protein-Complementation Assay for Androgen Receptor/SRC-1 Co-activator (AID 2283353).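 Also: actives raise the signal above DMSO so potency reflects increased AR and SRC-1 complex.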 Summed up: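 Readout: 488 nm nuclear-to-cytoplasmic fluorescence ratio from imaging of at least 400 cells per image, 16 h post-dose. Reporter is Venus YFP complementation between AR and SRC-1 fusions, stably expressed in HEK293T; activity scored upward relative to DMSO.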

Experiment [9] addresses chimpanzee Androgen Receptor (AR), AR (gene 747460) (UniProt O97775). As to the kind of experiment: NVS_NR_cAR: NovaScreen (NVS) Nuclear Receptor Binding Assay for chimpanzee Androgen Receptor (AR) (AID 2283346).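 Also: radioligand displacement from AR measured by scintillation counting in a cell-free assay; a loss of bound radioligand signal versus DMSO counts as binding.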 The gist of the method:
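Radioligand binding to chimpanzee AR expressed in Sf9/Sf21 cells, cell-free, measured 72 h after dosing by lysate-based scintillation counting. Loss of signal vs DMSO; initial duplicate screen at 25 uM, actives retested in concentration series.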

In experiment [10] the target is bovine Estrogen Receptor (ER), ESR1 (gene 407238) (UniProt P49884). As to the kind of experiment: NVS_NR_bER: NovaScreen (NVS) Nuclear Receptor Binding Assay for bovine Estrogen Receptor (ER) (AID 2283345).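 Also: actives lower the bound radioligand count which means they displace the ER ligand.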 Summed up: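 Displacement of a radioligand from estrogen receptor in bovine uterine membrane preparations; scintillation signal taken at 18 hours, DMSO as baseline. Single-concentration duplicates (25 uM) preceded concentration-response follow-up of actives.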

The target of experiment [11] is rat Mineralocorticoid Receptor (MR), Nr3c2 (gene 25672) (UniProt P22199). As to the kind of experiment: NVS_NR_rMR: NovaScreen (NVS) Nuclear Receptor Binding Assay for rat Mineralocorticoid Receptor (MR) (AID 2283355). The gist of the method: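 Radioligand displacement, scintillation readout; tissue source adrenalectomized rat brain supernatant. Read 24 h post-dose. Screened in duplicate at 25 uM, DMSO negative control, controls on every plate; actives re-run in concentration series.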

Experiment [12] addresses Retinoic acid receptor alpha (Homo sapiens) (UniProt P10276). In words: NVS_NR_hRAR_Antagonist: NovaScreen (NVS) Nuclear Receptor Binding Assay for human Retinoic Acid Alpha Receptor Antagonism (RAR) (AID 2283358). The gist of the method: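 Read-out: time-resolved FRET binding signal, 2 h post-dose, cell-free extracted protein. Antagonism scored as signal loss versus DMSO negative control. Primary single-concentration screen at 25 uM in duplicate; concentration series for actives.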

The structures appear in SMILES notation. Where “and” joins values, the source holds several entries; their conditions need not be identical. Identical values can stand only once. Inconclusive results are not listed. More than one record can exist for a structure, and the calls need not agree. Calls of active or inactive are those of the source. The calls were made as follows: active = hit-call score of the fitted dose curve at least 0.9, where 1 is the maximum; inconclusive = response in the unintended direction; inactive = score below 0.9.

Sequence of Bile acid receptor (Homo sapiens) (Q96RI1 whole entry, looked up): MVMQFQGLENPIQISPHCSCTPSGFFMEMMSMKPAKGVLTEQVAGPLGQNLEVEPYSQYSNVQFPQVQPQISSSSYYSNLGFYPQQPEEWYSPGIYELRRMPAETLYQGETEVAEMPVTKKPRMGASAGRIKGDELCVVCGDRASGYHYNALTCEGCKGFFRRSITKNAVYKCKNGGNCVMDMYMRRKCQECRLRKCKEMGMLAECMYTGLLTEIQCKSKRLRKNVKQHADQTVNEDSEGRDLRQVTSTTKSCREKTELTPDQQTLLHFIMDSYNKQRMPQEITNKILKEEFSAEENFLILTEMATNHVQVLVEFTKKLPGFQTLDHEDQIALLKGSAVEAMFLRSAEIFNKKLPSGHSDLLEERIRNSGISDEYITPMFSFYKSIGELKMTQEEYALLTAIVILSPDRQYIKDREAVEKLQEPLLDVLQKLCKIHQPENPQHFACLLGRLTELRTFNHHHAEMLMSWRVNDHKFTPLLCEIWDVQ
Sequence of Estrogen receptor beta (Homo sapiens) (Q92731 whole entry, looked up, the tested form may be a part): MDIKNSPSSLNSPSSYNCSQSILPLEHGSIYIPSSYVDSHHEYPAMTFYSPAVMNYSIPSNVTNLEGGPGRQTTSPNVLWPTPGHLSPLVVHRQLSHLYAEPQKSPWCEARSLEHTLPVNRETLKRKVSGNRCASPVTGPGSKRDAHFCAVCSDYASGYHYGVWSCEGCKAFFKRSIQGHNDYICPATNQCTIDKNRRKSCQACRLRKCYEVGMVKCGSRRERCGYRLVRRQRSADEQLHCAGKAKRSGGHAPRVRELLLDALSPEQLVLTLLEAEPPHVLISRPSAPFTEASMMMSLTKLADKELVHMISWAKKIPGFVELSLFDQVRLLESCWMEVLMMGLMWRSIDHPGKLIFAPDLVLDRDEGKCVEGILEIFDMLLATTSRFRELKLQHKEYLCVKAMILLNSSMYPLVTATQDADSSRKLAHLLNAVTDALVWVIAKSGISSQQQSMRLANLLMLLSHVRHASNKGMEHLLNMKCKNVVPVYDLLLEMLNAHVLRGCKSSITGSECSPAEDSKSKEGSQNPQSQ
Sequence of chimpanzee Androgen Receptor (AR), AR (gene 747460) (O97775 whole entry, looked up): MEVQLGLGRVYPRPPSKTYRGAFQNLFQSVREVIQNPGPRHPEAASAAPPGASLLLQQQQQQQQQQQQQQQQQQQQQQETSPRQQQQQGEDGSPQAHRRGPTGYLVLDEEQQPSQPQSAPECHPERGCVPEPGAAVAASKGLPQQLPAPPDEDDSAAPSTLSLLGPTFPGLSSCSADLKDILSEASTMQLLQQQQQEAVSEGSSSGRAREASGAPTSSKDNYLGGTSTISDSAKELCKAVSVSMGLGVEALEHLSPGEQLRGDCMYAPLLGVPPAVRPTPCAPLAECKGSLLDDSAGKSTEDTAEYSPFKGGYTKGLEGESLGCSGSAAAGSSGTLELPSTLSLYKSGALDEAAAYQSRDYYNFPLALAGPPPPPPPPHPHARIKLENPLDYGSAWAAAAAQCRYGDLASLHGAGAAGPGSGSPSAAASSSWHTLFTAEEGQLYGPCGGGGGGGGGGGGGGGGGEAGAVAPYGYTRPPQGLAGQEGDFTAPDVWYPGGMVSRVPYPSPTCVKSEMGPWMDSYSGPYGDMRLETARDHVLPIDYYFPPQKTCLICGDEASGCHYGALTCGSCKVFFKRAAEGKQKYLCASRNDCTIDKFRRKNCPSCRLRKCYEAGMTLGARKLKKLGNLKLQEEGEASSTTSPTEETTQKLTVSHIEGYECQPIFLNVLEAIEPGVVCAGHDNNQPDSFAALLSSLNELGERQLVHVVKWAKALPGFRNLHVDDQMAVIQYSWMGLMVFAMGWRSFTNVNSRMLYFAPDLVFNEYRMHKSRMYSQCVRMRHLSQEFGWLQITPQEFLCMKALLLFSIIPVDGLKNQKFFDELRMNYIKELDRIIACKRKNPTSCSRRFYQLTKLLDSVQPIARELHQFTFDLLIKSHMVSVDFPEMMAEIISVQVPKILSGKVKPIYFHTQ
Sequence of bovine Estrogen Receptor (ER), ESR1 (gene 407238) (P49884 whole entry, looked up): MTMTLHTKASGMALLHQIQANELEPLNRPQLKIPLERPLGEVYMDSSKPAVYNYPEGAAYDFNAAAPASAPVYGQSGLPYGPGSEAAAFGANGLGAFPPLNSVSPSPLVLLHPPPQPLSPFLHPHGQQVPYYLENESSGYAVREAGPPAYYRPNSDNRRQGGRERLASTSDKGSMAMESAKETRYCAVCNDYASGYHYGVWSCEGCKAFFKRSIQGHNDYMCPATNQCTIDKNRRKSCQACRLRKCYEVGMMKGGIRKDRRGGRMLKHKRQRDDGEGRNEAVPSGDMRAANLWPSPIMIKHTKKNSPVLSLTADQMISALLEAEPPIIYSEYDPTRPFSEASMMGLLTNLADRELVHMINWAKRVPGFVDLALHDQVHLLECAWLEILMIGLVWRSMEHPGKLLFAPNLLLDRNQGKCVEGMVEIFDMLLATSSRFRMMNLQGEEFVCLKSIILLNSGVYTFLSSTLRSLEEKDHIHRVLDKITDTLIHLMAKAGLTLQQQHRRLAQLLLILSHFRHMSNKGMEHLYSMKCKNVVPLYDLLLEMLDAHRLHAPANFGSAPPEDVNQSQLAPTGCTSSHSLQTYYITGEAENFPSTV
Sequence of Androgen Receptor/SRC-1 Co-activator, AR (gene 367) (P10275 whole entry, looked up, the tested form may be a part): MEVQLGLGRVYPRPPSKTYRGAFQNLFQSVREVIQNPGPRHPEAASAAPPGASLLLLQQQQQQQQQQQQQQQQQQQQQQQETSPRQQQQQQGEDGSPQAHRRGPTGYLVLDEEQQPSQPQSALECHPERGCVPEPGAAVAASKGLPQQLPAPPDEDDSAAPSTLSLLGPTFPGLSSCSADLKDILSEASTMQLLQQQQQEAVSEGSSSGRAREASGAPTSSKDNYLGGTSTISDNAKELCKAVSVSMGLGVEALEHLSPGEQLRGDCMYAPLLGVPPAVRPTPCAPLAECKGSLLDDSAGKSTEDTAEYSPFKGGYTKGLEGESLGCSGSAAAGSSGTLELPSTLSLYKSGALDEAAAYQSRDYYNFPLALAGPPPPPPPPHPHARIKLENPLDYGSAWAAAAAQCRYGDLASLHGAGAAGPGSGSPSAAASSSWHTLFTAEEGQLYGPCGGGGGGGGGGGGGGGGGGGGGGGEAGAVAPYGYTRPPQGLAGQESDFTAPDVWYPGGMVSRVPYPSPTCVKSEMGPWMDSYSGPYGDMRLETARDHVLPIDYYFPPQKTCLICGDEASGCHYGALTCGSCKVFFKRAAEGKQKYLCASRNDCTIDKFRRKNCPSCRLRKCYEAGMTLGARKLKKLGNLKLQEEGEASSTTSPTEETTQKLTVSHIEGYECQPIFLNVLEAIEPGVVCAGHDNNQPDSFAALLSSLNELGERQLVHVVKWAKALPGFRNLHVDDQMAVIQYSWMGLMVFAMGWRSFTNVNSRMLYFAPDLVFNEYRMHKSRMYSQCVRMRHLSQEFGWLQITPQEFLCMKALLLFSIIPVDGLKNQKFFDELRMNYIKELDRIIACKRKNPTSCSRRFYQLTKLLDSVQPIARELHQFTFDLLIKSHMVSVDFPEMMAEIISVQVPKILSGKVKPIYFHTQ
Sequence of Estrogen receptor (Homo sapiens) (P03372 whole entry, looked up): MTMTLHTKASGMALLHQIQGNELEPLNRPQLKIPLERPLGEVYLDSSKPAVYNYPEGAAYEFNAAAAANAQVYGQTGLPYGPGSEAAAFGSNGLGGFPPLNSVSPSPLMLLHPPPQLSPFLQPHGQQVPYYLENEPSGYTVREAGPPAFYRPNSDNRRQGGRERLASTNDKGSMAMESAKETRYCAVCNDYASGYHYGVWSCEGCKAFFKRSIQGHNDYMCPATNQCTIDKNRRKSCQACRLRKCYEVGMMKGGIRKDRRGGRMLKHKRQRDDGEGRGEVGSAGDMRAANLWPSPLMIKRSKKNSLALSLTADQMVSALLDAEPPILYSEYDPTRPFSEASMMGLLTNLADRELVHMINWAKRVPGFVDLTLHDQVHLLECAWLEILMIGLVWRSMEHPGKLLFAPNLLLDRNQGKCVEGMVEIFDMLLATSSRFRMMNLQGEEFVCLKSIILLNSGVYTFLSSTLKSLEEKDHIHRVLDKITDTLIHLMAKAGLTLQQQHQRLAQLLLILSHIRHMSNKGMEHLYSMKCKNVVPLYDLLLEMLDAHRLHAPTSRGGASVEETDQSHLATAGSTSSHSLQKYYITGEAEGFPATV
Sequence of rat Mineralocorticoid Receptor (MR), Nr3c2 (gene 25672) (P22199 whole entry, looked up): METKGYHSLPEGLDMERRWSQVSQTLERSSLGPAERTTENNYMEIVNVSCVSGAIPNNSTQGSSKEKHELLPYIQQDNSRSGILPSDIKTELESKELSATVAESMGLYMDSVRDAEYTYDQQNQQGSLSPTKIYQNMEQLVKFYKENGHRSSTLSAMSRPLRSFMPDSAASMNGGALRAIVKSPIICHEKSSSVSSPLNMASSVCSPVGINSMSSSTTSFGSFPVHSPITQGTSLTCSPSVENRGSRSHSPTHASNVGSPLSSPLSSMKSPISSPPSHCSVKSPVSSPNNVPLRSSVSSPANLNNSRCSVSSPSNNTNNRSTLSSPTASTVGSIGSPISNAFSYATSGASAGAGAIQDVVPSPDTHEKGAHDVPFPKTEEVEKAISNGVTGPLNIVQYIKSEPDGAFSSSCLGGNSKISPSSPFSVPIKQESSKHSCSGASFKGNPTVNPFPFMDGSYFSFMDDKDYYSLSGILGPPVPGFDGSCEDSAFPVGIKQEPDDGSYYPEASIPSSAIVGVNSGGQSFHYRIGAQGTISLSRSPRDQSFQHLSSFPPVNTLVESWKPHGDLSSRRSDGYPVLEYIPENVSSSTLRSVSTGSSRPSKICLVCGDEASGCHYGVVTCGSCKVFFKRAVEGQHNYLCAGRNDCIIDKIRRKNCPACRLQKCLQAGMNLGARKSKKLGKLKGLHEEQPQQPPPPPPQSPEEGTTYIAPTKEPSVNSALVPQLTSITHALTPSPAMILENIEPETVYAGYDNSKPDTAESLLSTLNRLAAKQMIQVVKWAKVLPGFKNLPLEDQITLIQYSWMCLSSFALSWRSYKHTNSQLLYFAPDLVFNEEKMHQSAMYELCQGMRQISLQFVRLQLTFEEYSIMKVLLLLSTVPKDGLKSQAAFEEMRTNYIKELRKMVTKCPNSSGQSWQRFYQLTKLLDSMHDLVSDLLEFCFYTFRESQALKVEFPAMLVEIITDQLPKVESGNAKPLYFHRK

For the molecule `c1ccc2ccccc2c1`, the molecule was called inactive in experiment [1], in experiment [2] and in [3].
In the case of `CC(C)(C)c1csc(-c2cc3cc(OCc4ccccc4CC(=O)O)ccc3o2)n1`, the molecule was classed as inactive in experiment [4], in experiment [2], in experiment [3], in experiment [5] and in experiment [6].
`O=c1[nH]sc2ccccc12`: the molecule was called inactive in experiment [2], in experiment [7], in experiment [3], in experiment [5] and in [6].
For the molecule `CCCCCCCCCC(=O)O`, in experiment [8], the molecule was classed as inactive.
With `CCO[Si](CCCNC(N)=O)(OCC)OCC`, the molecule was classed as inactive in [2], in [7], in [3], in [5] and in experiment [6].
The AC50 is the midpoint of the concentration-response curve, whichever way the signal moves. Turning to `CCN(Cc1cccc(S(=O)(=O)O)c1)c1ccc(C(=C2C=CC(=[N+](CC)Cc3cccc(S(=O)(=O)O)c3)C=C2)c2ccccc2S(=O)(=O)[O-])cc1`, in experiment [9], the AC50 is 16.1 µM (active). For the same molecule, the molecule was classed as inactive in experiment [2], in experiment [7], in experiment [5] and in [6].
As to `O=C(OCCCCCCOC(=O)c1ccccc1)c1ccccc1`, the outcome in [2] and in [3] was inactive.
`Clc1ccccc1C(c1ccccc1)(c1ccccc1)n1ccnc1`: the molecule was called inactive in [10], in [1], in [2], in experiment [3], in [5] and in experiment [6].
With `COCC(C)OCC(C)OCC(C)O` (configuration not stated), the outcome in experiment [2], in experiment [3], in experiment [8], in [5] and in experiment [6] was inactive.
Consider `CCCCCCCCCCCCO`, for which the molecule was called inactive in experiment [2], in experiment [3], in experiment [5] and in experiment [6].
As for `O=C(O)c1ccccc1-n1cc(C(=O)O)c(=O)c2cc(Nc3c(F)cc(F)cc3Cl)c(Cl)cc21`, the result in experiment [2], in experiment [11] and in experiment [5] was inactive.
For `CC[C@@H]1C[C@H](N(Cc2cc(C(F)(F)F)cc(C(F)(F)F)c2)C(C)=O)c2cc(C(F)(F)F)ccc2N1C(=O)OC(C)C`, the call in experiment [2], in [5] and in experiment [6] was inactive.
Turning to `CCCOC(=O)c1cc(O)c(O)c(O)c1`, the call in experiment [10], in [1] and in [2] was inactive. The AC50 in experiment [3] is 50 µM (active); in experiment [5] it was 49 µM (active); in experiment [6], 25.4 µM (active).
As for `O=C(O)Cn1c(=O)n(Cc2ccc(Br)cc2F)c(=O)c2ccc(Cl)cc21`, the result in [2], in experiment [3], in experiment [8], in experiment [5] and in [6] was inactive.
On to `O=C(O)c1ccccc1C(=O)OCc1ccccc1`, for which the molecule was called inactive in experiment [2], in experiment [7], in experiment [3] and in experiment [8].
As for `C[C@]12CC[C@@H]3c4ccc(O)cc4CC[C@H]3[C@@H]1CCC2=O`, the molecule was classed as inactive in experiment [10], in experiment [9] and in experiment [11]. Further, the AC50 in [9] is 0.472 µM (active).
For `CCCCCCCCOc1ccc(C(=O)c2ccccc2)c(O)c1`, the molecule was called inactive in experiment [2] and in experiment [3].
Take `CC(C)(C)c1cc(/C=C2\SC(N)=NC2=O)cc(C(C)(C)C)c1O`: the outcome in [10], in experiment [1], in [2] and in experiment [3] was inactive. The AC50 in experiment [9] was 33.9 µM (active).
Consider `CCCCCc1ccc(N)cc1`, for which the outcome in [10], in experiment [9], in [1], in [2], in [3] and in experiment [5] was inactive. In addition, in experiment [6], the molecule was called inactive. Moreover, the AC50 in [3] is 67 µM (active) and 67.6 µM (active); in [5], 18.9 µM (active) and 27.8 µM (active) and 42.5 µM (active); in experiment [6], 65.3 µM (active) and 55.7 µM (active) and 56.6 µM (active).
On to `Cc1cc2c(cc1C(F)(F)F)N(C(=O)Nc1ccc(Oc3cccnc3C)nc1)CC2`, for which the call in experiment [10], in [9], in experiment [2], in [3], in [5] and in [6] was inactive.
Turning to `CN1C(=O)N(c2ccccc2Br)Cc2cnc(Nc3ccc4c(c3)OCC(CO)O4)nc21` (configuration not stated), the AC50 in [10] is 0.447 µM (active); in experiment [7], 0.0374 µM (active). For the same molecule, the molecule was classed as inactive in experiment [9], in experiment [2], in experiment [3], in experiment [5], in [6] and in experiment [12].

Values taken from PubChem BioAssay (EPA / NIEHS).
